Assay results taken from PubChem BioAssay (NCI).
About 79,000 compounds went through this panel and 15% of them were active in at least one assay; those are over-represented in the sample as a whole. The source made the active and inactive calls. Rule as the data show it: active = growth inhibition above about 70%; inactive = the rest. Where a SMILES comes first, the peptide text is derived from it.

Columns and labels:
[1] = NCI Yeast Anticancer Drug Screen. Data for the rad50 strain (AID 155);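 also: 0% = growth of vehicle-only cultures of the same strain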; conditions: S. cerevisiae rad50 strain growth inhibition; at 50.0 µM; stronger effect = higher value
Outline: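 Genetically altered yeast (DNA repair pathway); compound treatment; growth inhibition vs vehicle ctrl.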

[2] = NCI Yeast Anticancer Drug Screen. Data for the mec2-1 strain (AID 157); conditions: S. cerevisiae mec2-1 strain, at 50.0 µM, stronger effect = higher value
Outline: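 Compounds were applied to mec2-1 yeast cells. Their growth was then compared with that of vehicle-treated cultures to give growth inhibition.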

[3] = NCI Yeast Anticancer Drug Screen. Data for the sgs1 mgt1 strain (AID 161);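 also: 0% = growth of cultures given vehicle only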; conditions: S. cerevisiae sgs1 mgt1 strain, at 50.0 µM, stronger effect = higher value
Outline: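 Percent growth inhibition was derived by comparing compound-exposed mutant yeast with vehicle-exposed cultures. The strain carries alterations in DNA damage repair.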

[4] = NCI Yeast Anticancer Drug Screen. Data for the cln2 rad14 strain (AID 165);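 also: 0% = growth equal to vehicle treated cultures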; conditions: S. cerevisiae cln2 rad14 strain, at 50.0 µM, stronger effect = higher value
Outline: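 Strain: cln2 rad14 yeast, altered in cell cycle control and DNA damage repair. Read-out: growth inhibition vs vehicle.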

[5] = NCI Yeast Anticancer Drug Screen. Data for the bub3 strain (AID 167); conditions: S. cerevisiae bub3 mutant strain, at 50.0 µM, stronger effect = higher value
Outline: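 Yeast carrying a defined mutation is treated with each compound, and growth is compared with that of vehicle-exposed cells to give inhibition.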

[6] = NCI Yeast Anticancer Drug Screen. Data for the mlh1 rad18 strain (AID 175); conditions: S. cerevisiae mlh1 rad18 strain growth inhibition; at 50.0 µM; stronger effect = higher value
Outline: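 A repair-deficient yeast strain is exposed to test compound, and growth is scored relative to vehicle-treated controls.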

Measured: growth inhibition

COC(=O)C1CCCN1C(c1ccccc1)(c1ccccc1)c1ccccc1 (stereo not given)
inactive: [1] -9.45% | [2] -2.2% | [3] -11.5% | [4] -2.15% | [5] 2.45% | [6] -23.5%

Nc1nc2c(nnn2C2OC(CO)C(O)C2O)c(=O)[nH]1 (stereo not given)
inactive: [1] -4.6% | [2] 5.65% | [3] -5.3% | [4] -37.5% | [5] -16.8% | [6] 9.45%

COc1ccc(C2=NC(C)(C)CO2)cc1C
inactive: [1] -23.1% | [2] -4.15% | [3] 3.6% | [4] -17.9% | [5] 21.1% | [6] 20.5%

CCCCCCCC/C=C\CCCCCCCC(=O)OC
inactive: [1] 33.5% | [2] 43.8% | [3] 49.3% | [4] -32.1% | [5] 44% | [6] 49%

O=S(=O)(O)CCc1ccccc1
inactive: [1] 1.9% | [2] 9.15% | [3] -10.9% | [4] -7.5% | [5] -21.1% | [6] -26.5%

S=c1[nH]ncn1/N=C/c1ccccc1Cl
inactive: [1] 23.6% | [2] 37% | [3] 54.4% | [4] 22.9% | [5] -5.65% | [6] 37.6%

CC(C)(Oc1ccc(C(=O)c2ccc(Cl)cc2)cc1Cl)C(=O)N1CCN(CCO)CC1
inactive: [1] -18.9% | [2] -8.65% | [3] 15.9% | [4] 12.3% | [5] 11.3% | [6] 12.9%

COc1ccc(C(c2cc3c(cc2O)OCO3)N2CCOCC2)c(OC)c1 (stereo not given)
inactive: [1] -75.2% | [2] -31.1% | [3] 4.15% | [4] -25.9% | [5] -29.6% | [6] -17.9%

COc1cc(/C=C2/C(=O)N(c3ccccc3)N=C2C)cc(OC)c1OC
inactive: [1] 12.6% | [2] -3.4% | [3] 24.1% | [4] 2.5% | [5] 11.6% | [6] 17.9%

CCc1ccc(C(C)=O)cc1
inactive: [1] 7.05% | [2] 41.5% | [3] 34.8% | [4] 3.5% | [5] -9.7% | [6] 52.6%

CC(=O)CC(=O)NCc1ccccc1
inactive: [1] 10.7% | [2] -15.9% | [3] 25% | [4] 17.2% | [5] 1.55% | [6] 5.15%

CNC(=S)SSSC(=S)NC
inactive: [1] 13.1% | [2] -1.9% | [3] 1.8% | [4] 2.55% | [5] -10.3% | [6] 5.55%

C[N+](C)(C)/N=C(/c1ccccc1)C1CCCCC1
inactive: [1] -20.2% | [2] -2.1% | [3] -4.35% | [4] -43.5% | [5] 0.4% | [6] 7.7%

CC(=O)OCc1ccc2ccccc2c1
inactive: [1] -9.35% | [2] -29.7% | [3] -10.8% | [4] -3.2% | [5] -7.65% | [6] -14.7%

CC(C)N=C(c1ccccc1)N(O)c1ccccc1
inactive: [1] -0.4% | [2] 3.15% | [3] -0.75% | [4] -10.3% | [5] 4.2% | [6] 5.05%

CN(C=O)c1cccc(C(=O)O)c1
inactive: [1] 4.05% | [2] -1.2% | [3] -3.95% | [4] -29.5% | [5] -2.35% | [6] 7.45%

COC(=O)C(O)C(O)C(O)C(O)C(=O)OC (stereo not given)
inactive: [1] 2.2% | [2] 17.4% | [3] 10.8% | [4] -5.65% | [5] 11.2% | [6] 13.3%

COC(=O)C1Cc2ccccc2C1=O (stereo not given)
inactive: [1] -1.75% | [2] -13.2% | [3] -14.8% | [4] -40.5% | [5] -11.8% | [6] -6.45%

Cc1cc(Cl)cc2c1NC(=O)C2(O)CC(=O)c1ccco1 (stereo not given)
inactive: [1] 6.55% | [2] -12.4% | [3] -13.8% | [4] 9.65% | [5] -11.7% | [6] -4.65%

CC(=O)c1c(-c2ccccc2)noc1C
inactive: [1] 7.35% | [2] -7.35% | [3] -7.55% | [4] -37.4% | [5] -12.8% | [6] -1.4%

Nc1nc(-c2ccccc2)c(N=Nc2ccc([N+](=O)[O-])cc2Cl)s1
inactive: [1] -4.7% | [2] 2.55% | [3] 4.4% | [4] -13.1% | [5] -11.5% | [6] 3.6%

O=C(CCN1CCCCC1)c1cc2cc([N+](=O)[O-])ccc2oc1=O
inactive: [1] 55.1% | [2] 29.6% | [3] 23.2% | [4] -17.8% | [5] 47% | [6] 32.6%

Cc1cc2c(cc1C)NC1C(=O)C(c3ccccc3Cl)OC1=N2 (stereo not given)
inactive: [1] -1.2% | [2] -10.4% | [3] -2.4% | [4] 4.55% | [5] 0.55% | [6] 3.15%

Oc1ccc(N2CCOCC2)cc1
inactive: [1] 0.45% | [2] 16.8% | [3] 3.05% | [4] -32% | [5] 25.6% | [6] 8.5%

Nc1nc(N)c(N2CCN(Cc3ccccc3)CC2)c(Cl)n1
inactive: [1] 30.1% | [2] 10.8% | [3] 33.1% | [4] 18.9% | [5] 18.3% | [6] 27.4%

CCOC(=O)NC1C2CC3C(C2)C31 (stereo not given)
inactive: [1] -54.6% | [2] -32.7% | [3] -29.4% | [4] -20.6% | [5] -52.4% | [6] -32.5%

Nc1ccc(S(=O)(=O)O)cc1N
inactive: [1] -15.3% | [2] -11.1% | [3] -8% | [4] -19.5% | [5] 2.95% | [6] -4.5%

Cc1cc(-c2ccccc2)c(C#N)c(=O)[nH]1
inactive: [1] -4.5% | [2] 12.2% | [3] -10.8% | [4] -14.8% | [5] 3.65% | [6] -7.35%

Cc1ccc(N2CCN(C(=O)c3ccccc3)CC2)cc1
inactive: [1] -16.9% | [2] 1.55% | [3] -2.45% | [4] -13.6% | [5] 16.5% | [6] -9.35%

CC1(C)CC(OP(=O)(OC2CC(C)(C)N(O)C(C)(C)C2)c2ccccc2)CC(C)(C)N1O
inactive: [1] 32.1% | [2] 8.45% | [3] 11.1% | [4] -21.1% | [5] 6.3% | [6] 6.5%

COc1cc(C)c2c(c1)C=C[C@@H]1[C@@H]2CC[C@]2(C)C(=O)CC[C@@H]12
inactive: [1] -10.1% | [2] 3.3% | [3] -2.55% | [4] -48.2% | [5] -0.05% | [6] -3.1%

CC(C)NCc1ccccc1Sc1ccccc1CNC(C)C
inactive: [1] 22.1% | [2] 5.45% | [3] 12.1% | [4] 12.8% | [5] 11.4% | [6] 16.2%

O=C(Nc1ccc2ccccc2c1)c1ccc(Cl)c(Cl)c1
inactive: [1] -5% | [2] 29.6% | [3] 24.9% | [4] -6.8% | [5] 18.9% | [6] 27.4%

O=C(c1ccc(Cl)cc1)C(Br)C(C[N+](=O)[O-])c1ccccc1 (stereo not given)
active: [1] 99.3% | [2] 99% | [3] 99.5% | [4] 97.2% | [5] 99.1% | [6] 99.2%

COc1cccc(C2C(C(=O)O)=C(CO)Oc3cc4c(cc32)OCO4)c1 (stereo not given)
inactive: [1] 21.4% | [2] 15.8% | [3] 21.9% | [4] 13.6% | [5] 12.6% | [6] 15.2%

COC(=O)C(NC(=O)C(NC(=O)C(N)C(C)C)C(C)C)C(C)C (stereo not drawn) (H-Val-Val-Val-OMe; configuration not given here)
inactive: [1] 5.3% | [2] 20.6% | [3] 5.4% | [4] -11.7% | [5] -3.4% | [6] -9.5%

CCCCCCCCC1C(CCCCCCCC(=O)N(CC)CCCOCC)C2(Cl)C(Cl)=C(Cl)C1(Cl)C2(Cl)Cl (stereo not given)
inactive: [1] 3.45% | [2] 4.65% | [3] 13.9% | [4] -10.6% | [5] -6.35% | [6] 16.4%

O=C1c2ccccc2-c2ccc3c4ccc5c6c(ccc(c7ccc1c2c73)c64)-c1ccccc1C5=O
inactive: [1] 25% | [2] -5.4% | [3] 11.1% | [4] -30.4% | [5] 5.75% | [6] 18.4%

O=C1CC(=O)N2CCCCC2N1 (stereo not given)
inactive: [1] -17.7% | [2] -5.15% | [3] -0.25% | [4] -10.9% | [5] 6.4% | [6] -25.7%

CSc1nc2c(N)nc(N)nc2nc1C
inactive: [1] 5.9% | [2] 0.2% | [3] 0.75% | [4] -31.6% | [5] -16.7% | [6] 11.5%
